Assay outcomes from PubChem BioAssay.
Sfp inh – blocks B. subtilis Sfp PPTase activity; Biochemical Sfp PPTase activity, qHTS; Potency, µM, most hits filed as inhibitors; hit rate 3.5% among 310,000; AID 1490;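 note: the enzyme is Sfp with the accession as filed and its product quenches rhodamine fluorescence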
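Reaction rates are the 30-min fluorescence difference (ex 525, em 598 nm) in wells containing 15 nM Sfp, 5 uM rhodamine-CoA and 12.5 uM BHQ-2-YbbR at pH 7.6 with 10 mM MgCl2.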
FBPA coupling cs – counter-screen for Giardia aldolase inhibitors: coupling enzyme system; coupling enzyme system counterscreen, AmpLite Red fluorescence; activity change, negative = inhibition, % at 58.2 µM, hits read low; hit rate 0.67% among 290,000; AID 2472; in the data active = activity change below about -30%
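Fluorescence at 525 nm excitation and 598 nm emission measured inhibition of the coupled detection system without aldolase. Compounds (at 57.5 uM final) were preincubated 10 min at room temperature with coupling enzyme reagent before a 20 min substrate/AmpLite Red step.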
ALDH1A1 block – inhibitors of human aldehyde dehydrogenase 1A1 | P00352 | Purified ALDH1A1, NADH fluorescence, propionaldehyde substrate | Potency, µM (top dose mostly 75.3 µM), hits mostly inhibitors | hit rate 7.3% among 220,000; active = well fitted inhibition curve with a large enough effect, not every such curve was filed as active; inconclusive = small, poorly fitted or top-dose-only effect, or another doubt; inactive = no such curve, though single readings can be large or run the other way
NPSR antag – antagonists of human neuropeptide S receptor cAMP signaling; Q6W5P4; CHO-NPSR cells, cAMP TR-FRET, antagonist mode; Potency, µM (titrated, usually from 38.3 µM), most hits filed as inhibitors; hit rate 1% among 220,000; AID 1461; note: nearly all actives have a fitted effect of over 50% in size
RGS12 GoLoco inh – RGS12 GoLoco-Gai1 interaction inhibition; Gai1:RGS12 GoLoco peptide FP, rhodamine, 10 min; Potency, µM (series often up to 61.6 µM), most hits filed as inhibitors; hit rate 0.44% among 230,000; active = well fitted inhibition curve with a large enough effect, not every such curve was filed as active; inactive = no such curve, though single readings can be large or run the other way; note: nearly all actives have a fitted effect of over 30% in size
Target sequence (P63096 whole entry, looked up): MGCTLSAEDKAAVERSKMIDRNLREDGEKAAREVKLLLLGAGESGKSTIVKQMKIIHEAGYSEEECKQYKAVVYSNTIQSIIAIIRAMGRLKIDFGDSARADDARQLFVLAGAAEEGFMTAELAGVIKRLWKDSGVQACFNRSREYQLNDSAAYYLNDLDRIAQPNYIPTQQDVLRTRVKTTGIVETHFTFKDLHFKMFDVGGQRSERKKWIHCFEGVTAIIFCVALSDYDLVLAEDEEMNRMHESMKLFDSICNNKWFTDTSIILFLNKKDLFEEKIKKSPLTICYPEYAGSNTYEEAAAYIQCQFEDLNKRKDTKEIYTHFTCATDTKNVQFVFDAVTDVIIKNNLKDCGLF
KDM4E inh – blocks human JMJD2E demethylase activity; B2RXH2; JMJD2E catalytic domain, FDH-coupled NADH fluorescence (FDH is formaldehyde dehydrogenase); Potency, µM (top dose mostly 57.1 µM), most hits filed as inhibitors; hit rate 1.6% among 230,000; AID 2147; active = well fitted inhibition curve with a large enough effect, not every such curve was filed as active; inconclusive = small, poorly fitted or top-dose-only effect, or another doubt; inactive = no such curve, though single readings can be large or run the other way; note: nearly all actives have a fitted effect of over 50% in size
Large screens that a line does not name were inactive. A selection: hits, their analogues and other compounds. The true share with any hit is near 8.5%. Unless noted, calls come from the whole dose curve; as a rule, active = well fitted curve in the direction sought with a large enough effect; inconclusive = small, poorly fitted or top-dose-only effect, or another doubt; inactive = no such curve, though single readings can be large; an effect the other way counts as inactive or inconclusive.

CC1(C)CC2=C(CO1)C(=S)NC(c1ccccc1)N2CC1CCCO1 (configuration not stated)	none (no result: ALDH1A1 block)
CC(=O)c1ccc(N2CCN(C(=O)c3ccc4c(=O)n(-c5ccccc5)c(=O)[nH]c4c3)CC2)cc1	ALDH1A1 block 14µM
NC(=O)c1c(NC(=O)C2CCCO2)sc2c1CCCCC2 (configuration not stated)	ALDH1A1 block 20µM, KDM4E inh inconclusive
COc1ccc(N2C(=O)C3CCCN3C2c2ccccc2OC)cc1 (configuration not stated)	ALDH1A1 block inconclusive
CCOC(=O)c1cccc(OCC(O)CNCCOc2ccccc2F)c1 (configuration not stated)	none (no result: ALDH1A1 block, NPSR antag, RGS12 GoLoco inh, KDM4E inh)
O=C(NNc1ccc(C(F)(F)F)cc1[N+](=O)[O-])c1ccc(NS(=O)(=O)c2ccc(F)cc2)cc1	ALDH1A1 block inconclusive, NPSR antag 10µM
O=C(O)c1ccccc1C(=O)c1ccc2c(c1)CCC2	none (no result: ALDH1A1 block, NPSR antag, RGS12 GoLoco inh, KDM4E inh)
CCOc1ccc(N2C(=O)C(=O)/C(=C(/O)c3ccccc3)C2c2ccccc2[N+](=O)[O-])cc1 (configuration not stated)	Sfp inh inconclusive (no result: ALDH1A1 block)
Cc1cc(NC(=O)CSc2nc3ccsc3c(=O)n2Cc2ccccn2)n[nH]1	none
CN1CC2(C)OC(=O)C(Cl)=C2CC1c1ccccc1 (configuration not stated)	ALDH1A1 block 13µM
COc1ccc(C(=O)NCCn2cc(SCC(=O)NCc3ccco3)c3ccccc32)cc1	Sfp inh inconclusive, ALDH1A1 block 25µM
NCCCC(N)CC(=O)NCC1NC(=O)C(CO)NC(=O)C(N)CNC(=O)C(C2CCN=C(N)N2)NC(=O)/C(=C/NC(N)=O)NC1=O (configuration not stated)	none (no result: FBPA coupling cs, ALDH1A1 block, NPSR antag, RGS12 GoLoco inh, KDM4E inh)
COc1ccc(-n2c(=O)/c(=C\c3cccs3)s/c2=C(/C#N)C(=O)N2CCN(C)CC2)cc1	ALDH1A1 block 7.1µM
COc1cccc2sc(N(CCCN(C)C)C(=O)c3sc4ccccc4c3Cl)nc12	Sfp inh inconclusive
CCCCN(C)CCNC(=O)c1cc2c(-c3cccc(OC)c3)nn(C)c2s1	none (no result: ALDH1A1 block, NPSR antag, RGS12 GoLoco inh, KDM4E inh)
CCOc1cc(N2CCOCC2)c(OCC)cc1NC(=O)COc1ccc2ccc(=O)oc2c1	none
CC1CN(C(=O)CCC(=O)NCc2ccccn2)c2ccccc2O1 (configuration not stated)	none (no result: ALDH1A1 block, NPSR antag, RGS12 GoLoco inh, KDM4E inh)
Cc1ccc(CN2C(=O)N/C(=C/c3ccc(-c4ccc(C(=O)O)cc4)o3)C2=O)cc1	Sfp inh 18µM, KDM4E inh inconclusive (no result: ALDH1A1 block)
COc1ccc(-c2csc(NC(C)=O)n2)cc1OC	Sfp inh 50.1µM, ALDH1A1 block inconclusive
C=CCNC(=O)/C(C#N)=C/c1c(N2CCN(c3ccc(OC)cc3)CC2)nc2c(C)cccn2c1=O	none (no result: ALDH1A1 block, NPSR antag, RGS12 GoLoco inh, KDM4E inh)
CCOC(=O)c1sc2ncn(/N=C/c3ccc(O)c(OC)c3)c(=O)c2c1C	ALDH1A1 block inconclusive
Cc1cccc(S(=O)(=O)N2CCC(CO)(Cc3ccccc3)CC2)c1	ALDH1A1 block 20µM
COc1ccc(-c2cn(-c3ccc(C)c(C)c3)c(=S)[nH]2)cc1OC	Sfp inh 79.4µM (no result: ALDH1A1 block, NPSR antag, RGS12 GoLoco inh, KDM4E inh)
O=C(c1ccc(COc2ccc(Cl)cc2)cc1)N1CCCCC1	ALDH1A1 block 28.2µM
CC(CCc1ccccc1)NS(=O)(=O)c1ccc(Cl)c(C(=O)O)c1 (configuration not stated)	none (no result: ALDH1A1 block, NPSR antag, RGS12 GoLoco inh, KDM4E inh)
O=C(O)c1c(-c2nccc3ccccc23)[nH]c(-c2ccccc2)c1S(=O)(=O)O	ALDH1A1 block inconclusive (no result: Sfp inh, FBPA coupling cs, NPSR antag, KDM4E inh)
Cc1ccc(-c2nc(SCC(N)=O)c(C#N)c3c2CCCC3)cc1	ALDH1A1 block inconclusive, KDM4E inh inconclusive
COc1ccc(NC(=O)N2CCN(c3ccc([N+](=O)[O-])cc3)CC2)cc1OC	ALDH1A1 block 8.9µM
O=S(=O)(/N=C(/c1ccc(F)cc1)N1CCCCC1)c1ccc(Cl)cc1	ALDH1A1 block inconclusive (no result: RGS12 GoLoco inh)
C=CCSC1=C(C#N)C2(CCCCC2)C(C#N)C(=O)N1 (configuration not stated)	ALDH1A1 block 2.51µM
N#C/C(=C\c1ccncc1)c1nc2ccccc2o1	Sfp inh inconclusive, KDM4E inh inconclusive (no result: ALDH1A1 block)
COc1cccc(OCC(=O)Nc2ccccc2-c2ccccc2)c1	ALDH1A1 block 20µM, NPSR antag inconclusive, KDM4E inh inconclusive
COc1ccc(Cl)cc1C(=O)Nn1cnnc1	none (no result: ALDH1A1 block, NPSR antag, RGS12 GoLoco inh, KDM4E inh)
